From PubChem BioAssay
DT40 TDP1 CPT: growth inhibition of DT40 Tdp1-/-;hTDP1 cells with camptothecin (screen for TDP1 inhibitors); AID 686979; chicken DT40 Tdp1-/-;hTDP1 cells + 20 nM CPT, ATP luminescence, 48 h; 420,000 compounds, 12% hits; Potency, µM (top dose mostly 46.2 µM), inactives show at the top dose activity change, negative = growth inhibition, most hits filed as inhibitors; also: potency is read from the fitted curve at half-maximal effect; nearly all actives have a fitted effect of over 55% in size
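Chicken DT40 Tdp1-/- cells stably complemented with human TDP1 were seeded at 400 cells/well in medium containing 20 nM camptothecin, exposed to pin-transferred compounds, and grown at 37 °C for at least 48 hr. Viability was read as ATP luminescence.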
DT40 TDP1 no CPT: qHTS for Inhibitors of human tyrosyl-DNA phosphodiesterase 1 (TDP1): qHTS in cells in absence of CPT; DT40 Tdp1-/- hTDP1 cells, no CPT, ATP luminescence, 48 h; Potency, µM (titrated, usually from 46.2 µM), for the others: top-dose activity change, negative = growth inhibition, actives largely listed as inhibitors; 420,000 compounds, 15% hits; AID 686978, 2013; also: potency is read from the fitted curve at half-maximal effect; nearly all actives have a fitted effect of over 55% in size
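Chicken DT40 Tdp1-/- cells complemented with human TDP1, screened without camptothecin (DMSO vehicle only), 400 cells/well. Compounds pin-transferred, cells incubated at 37 °C for at least 48 hr. Growth read as ATP-dependent luminescence (CellTiter-Glo, 30 min at RT).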
IL1B secr inh: inhibitors of inflammasome signaling (IL-1 beta secretion); activity change, % at 57.5 µM; 360,000 compounds, 4.7% hits; THP-1 LPS/ATP IL-1B secretion, AlphaLISA, 16 h; active compounds read low; in the data active = activity change below about -50%; inconclusive = mostly about -30% to -49%
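THP-1 cells pretreated 1 hr with compounds (up to 57.5 uM final), then stimulated with LPS (250 ng/mL final) plus ATP (1.25 mM final); secreted IL-1B measured by AlphaLISA after 16 hr, decreased signal indicating inhibition.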
HT1080NT lethal: kills 2HG-producing HT-1080-NT fibrosarcoma cells. HT-1080-NT fibrosarcoma viability, CellTiter-Glo ATP luminescence, 48 h. 360,000 compounds, 1.6% hits. Potency, µM (series often up to 46.1 µM), for inactives: top-dose activity, negative = less viability, hits mostly cytotoxic;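 also: NT is the 2HG producing partner of a matched IDH1 knockdown line; potency is read from the fitted curve at half-maximal effect; 0% = DMSO-treated cells and -100% = media-only wells without cells; nearly all actives have a fitted effect of over 55% in size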
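HT-1080-NT; 750 cells/well; 5% FBS RPMI; 48 h compound, 37 degrees C; CellTiter-Glo luminescence; curve fitting and curve-class assignment.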
HT1080 IDH1KD tx: toxicity to HT-1080 IDH1 knockdown cells (counter line); 360,000 compounds, 2% hits; Potency, µM (titrated, usually from 46.1 µM), without a hit: at the highest dose activity, negative = toxicity, hits mostly cytotoxic; HT-1080 IDH1 knockdown viability, ATP luminescence, 48 h;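 also: potency is read from the fitted curve at half-maximal effect; 0% = DMSO wells and -100% = cell-free medium wells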
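CellTiter-Glo luminescence after 48 h compound exposure at 37 degrees C of IDH1-knockdown HT-1080 cells in 5% FBS RPMI. %Activity scaled between DMSO wells and cell-free media wells, with curves fitted and assigned curve classes.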
Numbers without * were called inactive; ? = inconclusive; . = no result given; [ ] = another dose, or the depositor's remark. In the library only some 19% were active in any assay of this set; here they are far more common. Unless noted, calls follow the shape of the dose curve; as a rule, active = well fitted curve in the direction sought with a large enough effect; inconclusive = small, poorly fitted or top-dose-only effect, or another doubt; inactive = no such curve, though single readings can be large; an effect the other way counts as inactive or inconclusive. Unless noted, % is scaled to controls: 0 for no effect and ±100 for the full control effect.

SMILES | DT40 TDP1 CPT | DT40 TDP1 no CPT | IL1B secr inh | HT1080NT lethal | HT1080 IDH1KD tx
O=C(N=C1SC2CS(=O)(=O)CC2N1Cc1ccc(Cl)cc1)C1CC1 (configuration not stated) | -15% | -5% | 3 | 0% | 3%
CC(C)(C)/C(COc1ccccc1[N+](=O)[O-])=N/O | ? | -3% | 0 | 7% | 6%
O=C(Nc1ccnn1C1CCN(Cc2ccc(O)c(Cl)c2)CC1)C1CCCC1 | -17% | -15% | -8 | -4% | 0%
O=C(NNC(=O)c1ccccc1Cl)c1cccs1 | -5% | -8% | -8 | 20% | 21%
COc1ccccc1CN(Cc1c(Cl)cccc1Cl)S(=O)(=O)c1ccc(Br)cc1 | 16µM* | 21µM* | . | . | .
O=C(NNC1=Nc2cccc3cccc1c23)c1ccc(Br)cc1 | 12µM* | 13µM* | 55 | 0% | -29%
Cc1cccc(NC(=O)NCCOCCn2c(=O)oc3ccccc32)c1C | ? | -27% | . | . | .
O=C(Nc1nncs1)c1cc(S(=O)(=O)N2CCOCC2)ccc1Cl | 4% | 0% | 2 | 4% | 18%
Cc1ccc(OCC(=O)Oc2ccc(C)c(C)c2)cc1 | 6% | 10% | -2 | -3% | 16%
Cc1cnccc1CN(C)Cc1cn(C)nc1-c1cccc(Cl)c1 | ? | ? | 0 | -7% | -9%
COc1ccc2nc(SCC(=O)Nc3ccc4sc(C)nc4c3)c(C#N)cc2c1 | 13µM* | 8.2µM* | 13 | 2% | -1%
CCOc1ccc(C(=O)Nc2c(C(=O)Nc3ccccc3F)oc3ccccc23)cc1OCC | -29% | -11% | . | . | .
COc1ccc(-c2cc(C(F)(F)F)nc(SCC(=O)Nc3sc4c(c3C#N)CCC4)n2)cc1 | ? | 5.8µM* | -8 | 17% | -2%
Cc1ccc(-c2nnc(Nc3cccc(Cl)c3)c3ccccc23)cc1S(=O)(=O)N1CCCCC1 | ? | -22% | . | . | .
O=C(NCCN1CCOCC1)NC1(C(F)(F)F)Oc2ccc(Cl)cc2O1 (configuration not stated) | ? | 13µM* | 31 | -21% | -33%
O=C(C1CCN(c2ncnc3c2nc2n3CCCCC2)CC1)N1CCCCC1 | -33% | ? | -6 | 4% | -9%
O=C1c2cccc3c2C2(O)c4c1cccc4C(=O)c1cccc(c12)C3=O | ? | ? | 19 | 15% | 15%
Cc1ccc(S(=O)(=O)/N=C(/c2ccccc2)N2CCOCC2)c(C)c1 | 2% | -4% | -19 | 2% | -3%
COc1ccc(CNC(=O)c2nc(S(=O)(=O)Cc3ccccc3)ncc2Cl)cc1 | 1.3µM* | 1.3µM* | -99* | ? | ?
O=c1[nH]n(Cc2ccccc2)c(=O)c2ccccc12 | ? | 8.9µM* | 17 | 4% | ?
CC(=O)c1ccc(NC(=O)c2nc(-c3ccccc3)n(-c3ccc(C)cc3)n2)cc1 | ? | 18µM* | . | . | .
COC(=O)COc1ccc(-c2nccc(-c3ccccn3)n2)cc1 | 20% | 6% | -5 | 17% | 20%
CC(=O)NC1=NN(C(C)=O)C(c2ccc(C)cc2)S1 (configuration not stated) | -20% | -16% | 2 | 10% | 8%
COc1ccc(Nc2oc(-c3ccc(Cl)cc3)nc2C#N)cc1 | 6.5µM* | 2.9µM* | -15 | ? | ?
O=C1OCC(CO)(CO)N=C1NNc1ccccc1Cl | -13% | -8% | 34 | 10µM* | -10%
O=C(NCc1ccco1)c1ccc2c(c1)N(Cc1ccc(Cl)cc1)C(=O)c1ccccc1S2=O (configuration not stated) | ? | 18µM* | . | . | .
OCCN1CCN(CCCN2c3ccccc3CCc3ccccc32)CC1 | ? | ? | -26 | -9% | -10%
